According to PubChem BioAssay (Tox21):
Records with an inconclusive call do not appear. Calls of active or inactive are those of the source. Calls follow the shape of the dose curve; as a rule, active = well fitted activation curve with a large enough effect in the repeat runs; inconclusive = weak or mixed curves; inactive = flat fitted curve, though single readings scatter.

Experiment: A CellTox Green Cytotoxicity Assay to monitor cytotoxicity in HepG2 cells - 40 hour (AID 1224879); also: nearly all actives have a fitted effect of over 40% in size
Conditions: CellTox Green fluorescence; series mostly up to 76.8 µM; cytotoxicity increase: at the top concentration
From the text: National Center for Advancing Translational Sciences [NCATS]
NIH Chemical Genomics Center [NCGC]
U.S. Environmental Protection Agency [EPA]
National Institutes of Environmental Health Sciences [NIEHS]
National Toxicology Program [NTP]
Cell-based models are critical for drug discovery. Determining the natural cytotoxic effects resulting from test compounds is an essential research activity. A CellTox Green Cytotoxicity Assay to monitor cytotoxicity in real time of continues cell culture during 40 hours of the compound treatment was used to screen Tox21 10K library compounds in HepG2 cells. CellTox Green Cytotoxicity Assay is a nonlytic, homogeneous, biofluorescent method to measure cytotoxicity in cell culture after experimental manipulation. The assay system uses a proprietary asymmetric cyanine dye that is excluded from viable cells but preferentially stains the dead cell's DNA. […] Viable cells produce no appreciable increases in fluorescence. Therefore, the fluorescence signal produced by the binding interaction with dead cell DNA is proportional to cytotoxicity.
The mixture of HepG2 cell suspension and reagents were dispensed at 600cells/6 ul/well in 1536-well tissue culture treated black solid bottom plates using a Multidrop dispenser. After the assay plates were incubated at a 37 C/5% CO2 incubator for 5 hours, 23 nL of compounds dissolved in DMSO, positive and negative controls was transferred to the assay plate by a pintool work station. The plates were incubated at 37 C for 40 hours. The fluorescence intensity were measured at 0h, 8h, 16h, 24h, 32h and 40h time points using ViewLux plate reader during compound treatment.
% is scaled to controls: 0 for no effect and ±100 for the full control effect; potency is read from the fitted curve at half-maximal effect.

| Structure (SMILES) | cytotoxicity increase | Potency |
| --- | --- | --- |
| O=C(c1ccc(O)cc1)c1ccc(O)cc1 | -0.0504% (inactive) |  |
| CCOC(=O)CC(C)C | -2.94% (inactive) |  |
| COc1ccc2[nH]c(S(=O)Cc3ncc(C)c(OC)c3C)nc2n1 (stereo not given) | -8.54% [at 35.3 µM] (inactive) |  |
| Cc1cccc(Oc2ccccc2)c1 |  | 47.8 µM (active) |
| C1CCC2OC2C1 (stereo not given) | -0.0803% (inactive) |  |
| CN1CCC[C@@H]1c1cccnc1 | -37.1% [at 35.3 µM] (inactive) |  |
| CC(=O)c1ccc2c(c1)[C@H](NC(=O)c1ccc(F)cc1)[C@@H](O)C(C)(C)O2 | -0.198% (inactive) |  |
| Cc1ccccc1N=Nc1ccc(N=Nc2c(O)ccc3ccccc23)c(C)c1 | -16.5% [at 35.3 µM] (inactive) |  |
| C=CC[N+]1([C@H]2C[C@H]3[C@@H]4CC[C@H]5C[C@H](OC(C)=O)[C@@H](N6CCCCC6)C[C@]5(C)[C@H]4CC[C@]3(C)[C@H]2OC(=O)CC)CCCCC1 | -0.0708% [at 35.3 µM] (inactive) |  |
| CC(C)NCC(O)COc1ccc(CC(N)=O)cc1 (stereo not given) | -10.7% (inactive) |  |
| COC(Cc1ccccc1)OC | -10.4% (inactive) |  |
| O=C1c2cccc(O)c2C(=O)c2c(O)cc(CO)cc21 | -0.0866% (inactive) |  |
| S=C(S)NCCNC(=S)S | -23.6% (inactive) |  |
| Oc1ccc(Sc2ccc(O)cc2)cc1 | -4.46% (inactive) |  |
| CCCCCc1ccc(N)cc1 |  | 49 µM (active) |
| CCOC(=S)SSC(=S)OCC | 0.0373% (inactive) |  |
| C1=Cc2ccccc2C1 | -0.712% (inactive) |  |
| CC(C)(C)c1cc(O)c(C(C)(C)C)cc1O | 29.7% (inactive) |  |
| CCCCOC(=O)/C=C\C(=O)OCCCC | 24% (inactive) |  |
| CCOC(=O)C1=NN(c2ccccc2)C(=O)C1 | -10% (inactive) |  |

| Structure (SMILES) | cytotoxicity increase | Potency |
| --- | --- | --- |
| CC1CCc2cc(F)cc3c(=O)c(C(=O)O)cn1c23 (stereo not given) | -3.5% [at 35.3 µM] (inactive) |  |
| CCc1nn(C2CCCCC2)c2cc(C3(C#N)CCC(C(=O)O)CC3)ccc12 (stereo not given) | 7.34% (inactive) |  |
| O=[N+]([O-])c1cc[n+]([O-])cc1 | 1.3% (inactive) |  |
| O=S(=O)(O)c1ccc(O)c2ncccc12 | -10.8% (inactive) |  |
| O=C(O)C(c1ccc(Cl)cc1)c1ccc(Cl)cc1 | -7.57% (inactive) |  |
| CCOC(=O)CC(=O)c1cc(F)c(Cl)nc1Cl | -16.7% (inactive) |  |
| N[C@H]1C(O)O[C@H](CO)[C@H](O)[C@@H]1O (stereo not given in full) | -10.6% (inactive) |  |
| CCCC(C)C | 3.15% (inactive) |  |
| CCOc1nc2cccc(C(=O)O)c2n1Cc1ccc(-c2ccccc2-c2nn[nH]n2)cc1 | -14.4% [at 35.3 µM] (inactive) |  |
| CCCCOC(O)CC (stereo not given) | -1.25% (inactive) |  |
| N#Cc1c(F)cccc1F | 0.201% (inactive) |  |
| CC(C)(C)c1ccc(S)cc1 | -14.2% (inactive) |  |
| CC/C(=C\C(=N/O)C(N)=O)C(C)[N+](=O)[O-] (stereo not given) | -9.62% (inactive) |  |
| Cc1cc(O)ccc1N | 7.32% (inactive) |  |
| CC(C)(Oc1ccc(Cl)cc1)C(=O)OCCCOC(=O)C(C)(C)Oc1ccc(Cl)cc1 | -8.56% [at 35.3 µM] (inactive) |  |
| C=CC(=O)OCCOC(=O)CCC(=O)O | -8.18% (inactive) |  |
| CN1CCC(=C2c3ccccc3CCc3sccc32)CC1 |  | 23.9 µM (active) |
| CCCCCCCCN(C)C | -8.55% (inactive) |  |
| CC[C@@H]1C[C@H](N(Cc2cc(C(F)(F)F)cc(C(F)(F)F)c2)C(C)=O)c2cc(C(F)(F)F)ccc2N1C(=O)OC(C)C | 9.12% (inactive) |  |
| O=C(CCN1CCN2CCCC2C1)N1c2ccccc2Sc2ccc(Cl)cc21 (stereo not given) | 22.2% [at 15.8 µM] (inactive) |  |
